Among the data in PubChem BioAssay (NCATS) are Potency values, retold here.

Results filed as inconclusive are left out. Active and inactive are the calls of the source. The call rests on the fitted dose curve; in most records, active means well fitted cell-killing curve with a large enough effect; inconclusive means small, poorly fitted or top-dose-only effect, or effect the other way; inactive means no such curve, though single readings can be large or run the other way.
Potency means the concentration at half of the fitted maximal effect.

A short description of the first assay: Quantitative High-Throughput drug screen in 47 multiple myeloma cell lines against the NCATS MIPE library collection: ARP1_JJKsccF8 cell viability assay (AID 1918928; further: nearly all actives have a fitted effect of over 40% in size). The settings on record: ARP1 myeloma cells viability, CellTiter-Glo ATP, 48 h; series mostly up to 45.8 µM. The method in brief:
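Each line was plated at 500 cells/well and treated 48 h with library drugs. Viability came from CellTiter-Glo luminescence relative to DMSO and cell-free medium controls.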
As for `CCOc1cc2ncc(C#N)c(Nc3ccc(OCc4ccccn4)c(Cl)c3)c2cc1NC(=O)C=CCN(C)C`, the Potency is 14.8 µM (active).

Take `Nc1nc(=O)n([C@H]2CSC(CO)O2)cc1F` (stereo partly specified): the Potency result is “inactive”.

For the compound `NC(=O)N1CCC(CC(=O)N2CCC([C@H]3c4ncc(Br)cc4CCc4cc(Cl)cc(Br)c43)CC2)CC1`, the Potency was 13.2 µM (active). Regarding `C#Cc1cccc(Nc2ncnc3cc(OCCOC)c(OCCO)cc23)c1`, the Potency is 23.5 µM (active). Still for that read-out and setting: under `CCn1c(=O)c2c(nc(C=Cc3ccc(OC)c(OC)c3)n2C)n(CC)c1=O` stands “inactive”; under `CCCNS(=O)(=O)Nc1ncnc(OCCOc2ncc(Br)cn2)c1-c1ccc(Br)cc1`, “inactive”; under `C=CCNC1=C2C[C@@H](C)C[C@H](OC)[C@@H](O)[C@@H](C)C=C(C)[C@H](OC(N)=O)[C@@H](OC)C=CC=C(C)C(=O)NC(=CC1=O)C2=O`, 0.148 µM (active). As to `CC(=O)O[C@H]1C[C@@H]2CC[C@H]3[C@H]4C[C@H]([N+]5(C)CCCCC5)[C@@H](OC(C)=O)[C@@]4(C)CC[C@@H]3[C@@]2(C)C[C@H]1N1CCCCC1`, the Potency entry was “inactive”. As for `Cn1c(Nc2ccc(C(F)(F)F)cc2)nc2cc(Oc3ccnc(-c4ncc(C(F)(F)F)[nH]4)c3)ccc21`, the Potency was 20.9 µM (active). Take `C[C@H](NCc1ccc2c(c1)nc(NC(=O)c1ccc(-c3cn[nH]c3)s1)n2CCc1ccccc1)C(C)(C)C`: the Potency was 1.32 µM (active). Same read-out and setting: under `COc1cc2c(Nc3ccc(Cl)c(Cl)c3F)ncnc2cc1OCC1C[C@@H]2CN(C)C[C@H]2C1` stands 8.33 µM (active); under `C=CC[C@@H]1C=C(C)C[C@H](C)C[C@H](OC)[C@H]2O[C@@](O)(C(=O)C(=O)N3CCCC[C@H]3C(=O)O[C@H](C(C)=C[C@@H]3CC[C@H](O)[C@H](OC)C3)[C@@H](C)[C@@H](O)CC1=O)[C@@H](C)C[C@@H]2OC`, 2.09 µM (active). Still for that read-out and setting: under `N#Cc1c(NC(=O)c2cccc3ccccc23)sc2c1CCCC2` stands 0.418 µM (active); under `C=Cc1c(C)c2cc3nc(cc4[nH]c(cc5nc(cc1[nH]2)C(C)=C5CCC(=O)O)c(CCC(=O)OC)c4C)[C@@]1(C)C3=CC=C(C(=O)OC)[C@H]1C(=O)OC`, 0.743 µM (active); under `CCCCCCCCCCCCc1ccc(S(=O)(=O)Nc2nncs2)cc1`, “inactive”. As to `N#Cc1ccc(COC[C@H]2O[C@@H](n3c(NCc4ccc(Cl)c(Cl)c4)nc4c(N)ncnc43)[C@@H](O)[C@@H]2O)cc1`, the Potency is 6.62 µM (active). Still for that read-out and setting: under `CN(C)CC[C@H](c1ccc(Cl)cc1)c1ccccn1` stands “inactive”. Regarding `COc1cc(O)c2c(c1)C1OC1C[C@H](O)[C@H](O)C(=O)C=CC[C@H](C)OC2=O` (stereo partly specified), the Potency is 4.69 µM (active).

For the compound `Cc1ccc2nc(NCCN)c3ncc(C)n3c2c1`, the Potency is 8.33 µM (active). The same measure, in the same setting: under `CN(N=O)C(=O)N[C@H]1C(O)OC(CO)[C@@H](O)[C@H]1O` (stereo partly specified) stands “inactive”. Turning to `O=c1c(O)c(-c2ccc(O)c(O)c2)oc2cc(O)ccc12`, the Potency is 20.9 µM (active). Regarding `NC[C@H]1O[C@H](O[C@H]2[C@@H](O)[C@@H](O[C@H]3O[C@H](CO)[C@@H](O)[C@H](N)[C@@H]3O)[C@H](N)C[C@@H]2N)[C@H](N)C[C@H]1O`, the Potency entry is “inactive”. Same read-out and setting: under `CC(C)[C@H](CO)Nc1nc(Nc2cccc(Cl)c2)c2ncn(C(C)C)c2n1` stands 23.5 µM (active); under `CC(C)OC(=O)[C@H](C)N[P@](=O)(OC[C@H]1O[C@@H](n2ccc(=O)[nH]c2=O)[C@](C)(F)[C@H]1O)Oc1ccccc1`, “inactive”; under `CCOC(=O)N1CCN([N+]([O-])=NOc2ccc([N+](=O)[O-])cc2C#N)CC1`, 1.05 µM (active). On the same count and under the same terms, under `CCCc1nc(C(C)(C)O)c(C(=O)O)n1Cc1ccc(-c2ccccc2-c2nn[nH]n2)cc1` stands “inactive”; under `COc1cc(OC)cc(-c2ccc3ncc4ccc(=O)n(-c5ccc(N6CCNCC6)c(C(F)(F)F)c5)c4c3c2)c1`, 3.32 µM (active); under `Cc1cnc(Nc2ccc(N3CCN(C)CC3)cc2)nc1Nc1cccc(S(=O)(=O)NC(C)(C)C)c1`, 3.72 µM (active). On the same count and under the same terms, under `Cn1cc(CNCC2CCN(c3ncc(C(=O)NO)cn3)CC2)c2ccccc21` stands 0.0166 µM (active); under `O=c1[nH]c(=O)n([C@H]2C[C@@H](O)[C@@H](CO)O2)cc1F`, 5.26 µM (active). Take `COc1ccc(Nc2cc(-c3cnc(N)nc3)nc(N3CCOCC3)n2)cn1`: the Potency is 0.469 µM (active).

As to `COc1ccc(C[C@@H](C)[C@@H](C)Cc2ccc(OC)c(OC)c2)cc1OC`, the Potency is 0.132 µM (active). The same measure, in the same setting: under `Cc1cc(-c2nnc3n2CCCCC3)c(C)n1-c1ccccc1` stands “inactive”.

The nature of another assay: Quantitative High-Throughput drug screen in 47 multiple myeloma cell lines against the NCATS MIPE library collection: ARD_JJKsccE7 cell viability assay (AID 1918929). The settings on record: ARD myeloma cell line viability, CellTiter-Glo, 48 h; series mostly up to 45.8 µM. In a few lines:
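Myeloma cell lines, 500 cells per well, exposed to MIPE 4.0 library compounds for 48 h at 37C, 5% CO2. Viability from ATP by CellTiter-Glo luminescence; normalised to DMSO (100%) and media-only (0%) wells.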
For the compound `CCOc1cc2ncc(C#N)c(Nc3ccc(OCc4ccccn4)c(Cl)c3)c2cc1NC(=O)C=CCN(C)C`, the Potency is 0.662 µM (active). With `Nc1nc(=O)n([C@H]2CSC(CO)O2)cc1F` (stereo partly specified), the Potency result is “inactive”. Turning to `NC(=O)N1CCC(CC(=O)N2CCC([C@H]3c4ncc(Br)cc4CCc4cc(Cl)cc(Br)c43)CC2)CC1`, the Potency was 2.09 µM (active). Take `COc1cc2c(cc1O)CCC1C2CC[C@@]2(C)C1CC[C@@H]2O` (stereo partly specified): the Potency entry was “inactive”. Consider `C#Cc1cccc(Nc2ncnc3cc(OCCOC)c(OCCO)cc23)c1`, for which the Potency was 0.418 µM (active). The same measure, in the same setting: under `CCCNS(=O)(=O)Nc1ncnc(OCCOc2ncc(Br)cn2)c1-c1ccc(Br)cc1` stands “inactive”; under `C=CCNC1=C2C[C@@H](C)C[C@H](OC)[C@@H](O)[C@@H](C)C=C(C)[C@H](OC(N)=O)[C@@H](OC)C=CC=C(C)C(=O)NC(=CC1=O)C2=O`, 0.0935 µM (active); under `O=C(Nc1nnc(-c2ccco2)o1)c1cc(-c2ccccc2)nc2ccccc12`, 18.7 µM (active).

As for `CC(=O)O[C@H]1C[C@@H]2CC[C@H]3[C@H]4C[C@H]([N+]5(C)CCCCC5)[C@@H](OC(C)=O)[C@@]4(C)CC[C@@H]3[C@@]2(C)C[C@H]1N1CCCCC1`, the Potency entry is “inactive”. Take `COc1cc2ncnc(Nc3cccc(Br)c3)c2cc1OC`: the Potency is 16.6 µM (active). With `Cn1c(Nc2ccc(C(F)(F)F)cc2)nc2cc(Oc3ccnc(-c4ncc(C(F)(F)F)[nH]4)c3)ccc21`, the Potency is 16.6 µM (active). Regarding `C[C@H](NCc1ccc2c(c1)nc(NC(=O)c1ccc(-c3cn[nH]c3)s1)n2CCc1ccccc1)C(C)(C)C`, the Potency was 0.526 µM (active). Regarding `COc1cc2c(Nc3ccc(Cl)c(Cl)c3F)ncnc2cc1OCC1C[C@@H]2CN(C)C[C@H]2C1`, the Potency is 13.2 µM (active).

In the case of `c1ccc(CNc2nc(NCc3ccccc3)c3ccccc3n2)cc1`, the Potency is 18.7 µM (active). The same measure, in the same setting: under `C=CC[C@@H]1C=C(C)C[C@H](C)C[C@H](OC)[C@H]2O[C@@](O)(C(=O)C(=O)N3CCCC[C@H]3C(=O)O[C@H](C(C)=C[C@@H]3CC[C@H](O)[C@H](OC)C3)[C@@H](C)[C@@H](O)CC1=O)[C@@H](C)C[C@@H]2OC` stands 2.09 µM (active); under `N#Cc1c(NC(=O)c2cccc3ccccc23)sc2c1CCCC2`, 0.296 µM (active); under `C=Cc1c(C)c2cc3nc(cc4[nH]c(cc5nc(cc1[nH]2)C(C)=C5CCC(=O)O)c(CCC(=O)OC)c4C)[C@@]1(C)C3=CC=C(C(=O)OC)[C@H]1C(=O)OC`, 0.296 µM (active).

For the compound `N#Cc1ccc(COC[C@H]2O[C@@H](n3c(NCc4ccc(Cl)c(Cl)c4)nc4c(N)ncnc43)[C@@H](O)[C@@H]2O)cc1`, the Potency is 5.26 µM (active).

As for `COc1cc(O)c2c(c1)C1OC1C[C@H](O)[C@H](O)C(=O)C=CC[C@H](C)OC2=O` (stereo partly specified), the Potency is 5.9 µM (active). For the compound `Cc1ccc2nc(NCCN)c3ncc(C)n3c2c1`, the Potency was 9.35 µM (active). In the case of `CN(N=O)C(=O)N[C@H]1C(O)OC(CO)[C@@H](O)[C@H]1O` (stereo partly specified), the Potency entry is “inactive”. On the same count and under the same terms, under `NC[C@H]1O[C@H](O[C@H]2[C@@H](O)[C@@H](O[C@H]3O[C@H](CO)[C@@H](O)[C@H](N)[C@@H]3O)[C@H](N)C[C@@H]2N)[C@H](N)C[C@H]1O` stands “inactive”; under `CC(C)OC(=O)[C@H](C)N[P@](=O)(OC[C@H]1O[C@@H](n2ccc(=O)[nH]c2=O)[C@](C)(F)[C@H]1O)Oc1ccccc1`, “inactive”.

Regarding `Cc1cnn(C)c1C(=O)Nc1cc(Nc2ccc3c(C=Cc4ccccn4)n[nH]c3c2)ccc1F`, the Potency was 4.18 µM (active).

Consider `CCOC(=O)N1CCN([N+]([O-])=NOc2ccc([N+](=O)[O-])cc2C#N)CC1`, for which the Potency is 0.833 µM (active). On to `CCCc1nc(C(C)(C)O)c(C(=O)O)n1Cc1ccc(-c2ccccc2-c2nn[nH]n2)cc1`, for which the Potency entry is “inactive”.

For the compound `COc1cc(OC)cc(-c2ccc3ncc4ccc(=O)n(-c5ccc(N6CCNCC6)c(C(F)(F)F)c5)c4c3c2)c1`, the Potency was 2.64 µM (active). The same measure, in the same setting: under `Cc1cnc(Nc2ccc(N3CCN(C)CC3)cc2)nc1Nc1cccc(S(=O)(=O)NC(C)(C)C)c1` stands 0.59 µM (active). With `Cn1cc(CNCC2CCN(c3ncc(C(=O)NO)cn3)CC2)c2ccccc21`, the Potency was 0.0526 µM (active).

Take `C[C@]12CCC(=O)C=C1[C@@H]1CC1[C@H]1[C@H]3[C@@H]4C[C@H]4[C@@]4(CCC(=O)O4)[C@@]3(C)CC[C@H]12` (stereo partly specified): the Potency was 18.7 µM (active).

For `O=c1[nH]c(=O)n([C@H]2C[C@@H](O)[C@@H](CO)O2)cc1F`, the Potency is 23.5 µM (active). As to `COc1ccc(Nc2cc(-c3cnc(N)nc3)nc(N3CCOCC3)n2)cn1`, the Potency is 0.372 µM (active). For the compound `Cc1cc(-c2nnc3n2CCCCC3)c(C)n1-c1ccccc1`, the Potency result is “inactive”.
